Data on nine compounds can be found in paper PMC5540273 (PLoS ONE, 2017).

Structures are written as SMILES.

One test relates to T1, PIK4CB.
T1 construct: gene PI4KB

For the next test, the system named is T2, PRKR.
T2 construct: gene EIF2AK2

The subject of another test is T3, PIP5K2C.
T3 construct: gene PIP4K2C
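Also: kd values determined as follow-up on hits from a single-replicate KINOMEscan panel screen.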

On to `COc1cccc(C2=C(Nc3cccc(C(=O)O)c3)C(=O)NC2=O)c1` [SB-390770], for which the Kd (usually the concentration at which binding is half-saturated) in the test on PRKCI is > 10000 nM. Consider `Cc1cc(Nc2nc(-c3cccc(C)n3)nc3ccccc23)ccn1` [GW872411], for which the Kd with PRKD1 was determined as 6.1 nM; with PRKD2, 9.4 nM.

For the compound `Cc1ccc(Oc2ccc(Nc3ncnc4cc[nH]c34)cc2C)cn1`, the equilibrium dissociation constant (Kd) in the test on RIOK1 was > 10000 nM.

Consider `COc1cc2nccc(Nc3cccc(Oc4ccccc4)c3)c2cc1OC.Cl` [GW284543], for which, in the test on RIPK2, binding was put at a Kd of 440 nM. On the same count and under the same terms, the result for `COc1ccc(Nc2nccc(N3CCC(NS(=O)(=O)c4ccc(NC(C)=O)cc4)C3)n2)cc1` (stereo not shown) [GSK1379729] reads > 10000 nM. For `COc1ccc(-c2cc3c(C)nc(N)nc3n([C@H]3CC[C@H](OCCO)CC3)c2=O)cn1`, the Kd with PIK4CB was determined as 46 nM.

Take `Cc1ccccc1COc1cc(-n2cnc3cc(Cl)ccc32)sc1C(N)=O` [GW813349]: the results for the dissociation constant Kd in the test on PLK1, with PLK2 and in the test on PLK3 were 19 nM, 68 nM and 99 nM, respectively. Consider `O=C1NC(=O)C(c2ccccc2)=C1Nc1cccc(O)c1` [SB-390534], for which the dissociation constant Kd in the test with PRKR was > 10000 nM. For `COc1cc2ncn(-c3cc(OCc4ccncc4Br)c(C(N)=O)s3)c2cc1OC` [GW854278], the Kd worked out at 610 nM in the test with PIP5K1C; 330 nM with PIP5K2C; 1.1 nM in the test with PLK1; 1.4 nM in the test on PLK2; 9.4 nM with PLK3.
